Reference: PubChem BioAssay AID1159580 (chemical genetic matrix, 2015)
“And” between values parts separate entries of the source, which are not always exact repeats. Equal entries are not always repeated. About 2,000 (36%) of roughly 5,500 compounds were called active. Inconclusive results (about 18%) are left out. Rule as the data show it: active = normalized growth mostly below about 0.91 (no sharp cut-off); inconclusive = no clear call, values can overlap the other calls; inactive = mostly above about 0.92. This is one part of the list.

Experiment: chemical genetic growth profiling, strain panel (AID 1159580);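 also: tested at 20 µM; growth read once vehicle control cultures reached saturation at 30 °C; 1 = growth at the plate median or of vehicle wells; lower values mean less growth of the strain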
Conditions: S. cerevisiae deletion strains, growth OD

Measured: normalized growth

NCCCCC(=O)O
inactive: locus YAL013W, strain DEP1, active compounds read low 1.03 | locus YAL021C, strain ccr4, active compounds read low 1.01 | locus YAL026C, strain drs2, active compounds read low 1.02 | locus YAL030W, strain snc1, active compounds read low 1.01 | locus YAL040C, strain CLN3, active compounds read low 1.01 | locus YBL061C, strain skt5, active compounds read low 1.02 | locus YBR009C, strain hhf1, active compounds read low 1.02 | locus YBR021W, strain FUR4, active compounds read low 0.976 | locus YBR023C, strain chs3, active compounds read low 1.02 | locus YBR171W, strain sec66, active compounds read low 1.02 | locus YBR229C, strain ROT2, active compounds read low 1.02 | locus YBR231C, strain swc5, active compounds read low 1.02 | locus YBR279W, strain paf1, active compounds read low 1.01 | locus YCL011C, strain gbp2, active compounds read low 1.02 | locus YCL016C, strain dcc1, active compounds read low 1.01 | locus YCL029C, strain bik1, active compounds read low 0.998 | locus YCL061C, strain MRC1 (second series), active compounds read low 1 | locus YCL069W, strain vba3, active compounds read low 1.01 | locus YCR088W, strain abp1, active compounds read low 1.02 | locus YDL005C, strain med2, active compounds read low 1.02 | locus YDL035C, strain GPR1, active compounds read low 1.02 | locus YDL040C, strain nat1, active compounds read low 1.02 | locus YDL074C, strain BRE1, active compounds read low 1.04 | locus YDL101C, strain DUN1, active compounds read low 1.03 | locus YDL134C, strain PPH21, active compounds read low 1.02 | locus YDL185W, strain tfp1, active compounds read low 0.995 | locus YDL192W, strain arf1, active compounds read low 0.992 | locus YDR001C, strain nth1, active compounds read low 1.01 | locus YDR069C, strain doa4, active compounds read low 1.02 | locus YDR101C, strain arx1, active compounds read low 0.985 | locus YDR137W, strain rgp1, active compounds read low 1.02 | locus YDR150W, strain NUM1, active compounds read low 1.03 | locus YDR159W, strain sac3, active compounds read low 1.03 | locus YDR162C, strain NBP2, active compounds read low 1.04 | locus YDR195W, strain ref2 1.01 | locus YDR297W, strain sur2, active compounds read low 1.02 | locus YDR318W, strain mcm21, active compounds read low 0.992 | locus YDR334W, strain swr1, active compounds read low 1.01 | locus YDR335W, strain msn5, active compounds read low 1.01 | locus YDR388W, active compounds read low 0.986 | locus YDR392W, strain spt3, active compounds read low 1.01 | locus YDR502C, strain sam2, active compounds read low 1 | locus YEL003W, strain gim4, active compounds read low 1.01 | locus YEL037C, strain rad23, active compounds read low 1 | locus YEL061C, strain CIN8 (second series), active compounds read low 1.01 | locus YEL061C, strain CIN8, active compounds read low 1.01 | locus YER002W, strain NOP16, active compounds read low 1 | locus YER015W, strain faa2, active compounds read low 1.02 | locus YER016W, strain bim1, active compounds read low 1.02 | locus YER110C, active compounds read low 0.977 | locus YER111C, strain swi4, active compounds read low 1.03 | locus YER155C, strain BEM2 (second series), active compounds read low 1.04 | locus YER155C, strain BEM2, active compounds read low 1.03 | locus YER167W, strain BCK2, active compounds read low 1.03 | locus YFR010W, strain ubp6, active compounds read low 1.01 | locus YGL078C, strain dbp3, active compounds read low 0.989 | locus YGL086W, strain mad1, active compounds read low 0.993 | locus YGL167C, strain pmr1, active compounds read low 1.03 | locus YGL173C, strain kem1, active compounds read low 1.02 | locus YGL227W, strain vid30, active compounds read low 1.02 | locus YGL240W, strain doc1, active compounds read low 1.03 | locus YGL248W, strain PDE1, active compounds read low 1.03 | locus YGL253W, strain hxk2, active compounds read low 1.01 | locus YGR078C, strain PAC10, active compounds read low 1.03 | locus YGR135W, strain pre9, active compounds read low 0.985 | locus YGR229C, strain SMI1, active compounds read low 1.02 and 1.01 | locus YGR252W, strain gcn5, active compounds read low 0.917 | locus YHR013C, strain ard1, active compounds read low 1.04 | locus YHR027C, strain rpn1, active compounds read low 1.01 | locus YHR030C, strain SLT2, active compounds read low 1.02 and 0.975 | locus YHR079C, strain IRE1 (second series), active compounds read low 0.992 | locus YHR079C, strain IRE1, active compounds read low 0.961 | locus YHR094C, strain hxt1, active compounds read low 1 | locus YHR129C, strain ARP1, active compounds read low 1.02 | locus YHR142W, strain chs7, active compounds read low 1.03 | locus YHR200W, strain rpn10, active compounds read low 1.01 | locus YIL066C, strain RNR3, active compounds read low 1.02 | locus YIL073C, strain SPO22, active compounds read low 1.02 | locus YIL125W, strain kgd1, active compounds read low 0.994 | locus YIR030C, strain dcg1, active compounds read low 0.998 | locus YJL092W, strain hpr5, active compounds read low 1.02 | locus YJL095W, strain BCK1 (second series), active compounds read low 1.03 | locus YJL095W, strain BCK1, active compounds read low 1.02 and 0.979 | locus YJL115W, strain asf1, active compounds read low 1.02 | locus YJL129C, strain trk1, active compounds read low 1.03 | locus YJL134W, strain LCB3, active compounds read low 1.02 | locus YJL154C, strain vps35, active compounds read low 1.02 | locus YJL164C, strain tpk1, active compounds read low 1.02 | locus YJL166W, strain qcr8, active compounds read low 1.02 | locus YJL168C, strain set2, active compounds read low 0.991 | locus YJL187C, strain SWE1 (second series), active compounds read low 1.02 | locus YJR043C, strain POL32, active compounds read low 1.03 | locus YJR066W, strain TOR1, active compounds read low 0.902 | locus YJR075W, strain HOC1, active compounds read low 1.03
